Measured values: the supplement of paper PMC13392028
Over roughly 4,100 sequences, “RBNS R-value (6-mer enrichment in protein-bound RNA vs input library)” has its median near 0.96; the highest 2% begin near 2.4. This excerpt belongs to a sample that is enriched for the highest values.

Test system: PyIESI-1 RRM domain (Plasmodium yoelii PY17X_0911200 aa 795-956, GST fusion)
Test: RBNS R-value (6-mer enrichment in protein-bound RNA vs input library) (ratio); higher = stronger binding preference; the methods of the paper give 50 / 100 / 500 nM protein instead
Method: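 RNA Bind-n-Seq: recombinant GST-tagged IESI-1 RRM domain was incubated at room temperature with a random 40-nt in vitro transcribed RNA library at 250, 500 or 1000 nM protein. Bound RNA was pulled down on glutathione beads and sequenced. R-value is the enrichment of each 6-mer in the bound RNA relative to the input library. Each 6-mer sits inside the random 40-mer context, not as an isolated oligo. Values are replicate 1 only.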

Row | Sequence | RBNS R-value (protein concentration: 250 nM) | RBNS R-value (protein concentration: 500 nM) | RBNS R-value (protein concentration: 1000 nM)
1 | GAUGCA | 2.66 | 2.5 | 2.68
2 | GAUGCU | 2.48 | 2.42 | 2.51
3 | UGCGCU | 1.27 | 1.25 | 1.26
4 | GGAUAG | 0.94 | 0.954 | 0.908
5 | UACUAC | 0.519 | 0.53 | 0.491
6 | CCGAUU | 2.3 | 2.23 | 2.34
7 | CGUACU | 0.773 | 0.765 | 0.73
8 | CGCUUA | 0.602 | 0.629 | 0.617
9 | UAUUCA | 0.554 | 0.565 | 0.571
10 | CGAUCC | 1.19 | 1.22 | 1.26
11 | AUAGUC | 0.632 | 0.65 | 0.627
12 | GAUUAA | 2.47 | 2.37 | 2.56
13 | GGAUAU | 0.856 | 0.872 | 0.845
14 | GAUGGU | 1.92 | 1.85 | 1.9
15 | AAUUUC | 1.1 | 1.11 | 1.15
16 | GAUGCC | 2.7 | 2.6 | 2.86
17 | GGAGUU | 0.958 | 0.98 | 0.948
18 | AGUGAC | 1.01 | 1.04 | 1.02
19 | CAUGCU | 0.844 | 0.875 | 0.883
20 | GAUUAC | 2.72 | 2.65 | 2.82
21 | ACGAUA | 1.21 | 1.3 | 1.37
22 | GAUGUA | 2.51 | 2.41 | 2.52
23 | UUACGC | 0.784 | 0.803 | 0.805

Row | Sequence | RBNS R-value (protein concentration: 250 nM) | RBNS R-value (protein concentration: 500 nM) | RBNS R-value (protein concentration: 1000 nM)
24 | GCAGUG | 1.11 | 1.14 | 1.12
25 | GAUGUG | 3.46 | 3.14 | 3.14
26 | CCGGUG | 1.11 | 1.14 | 1.12
27 | CGGGUA | 0.923 | 0.929 | 0.9
28 | UAUGAU | 4.89 | 4.59 | 4.9
29 | UAUUGA | 1.66 | 1.61 | 1.65
30 | UUGACA | 1.57 | 1.54 | 1.56
31 | ACCGCG | 1.03 | 1.03 | 1.04
32 | AAUUAA | 0.471 | 0.515 | 0.483
33 | UCUUCC | 0.978 | 1.01 | 1.03
34 | CGAACC | 1.09 | 1.06 | 1.06
35 | CAUUUA | 0.421 | 0.449 | 0.427
36 | GUGUUC | 0.821 | 0.855 | 0.82
37 | AACAUA | 0.429 | 0.465 | 0.417
38 | AGUGAA | 0.884 | 0.89 | 0.844
39 | AGAUAG | 1.08 | 1.1 | 1.11
40 | GAUUUC | 3.38 | 3.2 | 3.32
41 | GAUGUC | 2.55 | 2.44 | 2.5
42 | GGAUAC | 0.904 | 0.919 | 0.891
43 | CAUUGA | 2.25 | 2.16 | 2.24
44 | CAAUGA | 2.27 | 2.18 | 2.28
45 | AGCCUG | 1.33 | 1.33 | 1.36
46 | GAUGCG | 2.54 | 2.45 | 2.52
